Screens deposited in PubChem by The Scripps Research Institute Molecular Screening Center.
AHR act: activators of human aryl hydrocarbon receptor | P35869 | AHR-responsive luciferase reporter cells, luminescence | activation, % at 5 µM | 320,000 tested, 2.5% active | AID 2796; in the data active = activation above about 47%
DAX1 inh-1: inhibits human nuclear receptor DAX1; inhibition, % at 6.75 µM; 340,000 tested, 0.99% active; AID 504766; P51843; HEK293 Gal4-DAX1 luciferase reporter, luminescence;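 active = inhibition above the mean over all tested compounds plus 3 SD, cut at about 4.2% in these data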;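 note: inhibition shows as a rise in luminescence from relieved DAX1 repression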
hgDAF12 agonist: activates the H. glycines DAF-12 receptor ligand-binding domain; activation, % at 6.8 µM; HEK293 GAL4-hgDAF12 UAS-luciferase reporter, agonist luminescence; normalized to butyrate control; 370,000 tested, 1.8% active;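 active = activation above a cutoff set at the mean of all screened compounds plus 3 SD, cut at about 10% in these data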
ssDAF12 agonist: activates DAF-12 receptor from parasite S. stercoralis; HEK293 ssDAF-12/GRIP1 lit1-tk-luc reporter, luminescence; % of 3 µM dafachronic acid response; activation, % at 6.8 µM; 370,000 tested, 1% active;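 active = activation above the mean over all tested compounds plus 3 SD, cut at about 0.9% in these data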
DAX1 inh-2: blocks DAX1 repression of SF-1 activated StAR promoter; HEK293T StAR-luciferase reporter, SF-1/DAX-1 repression relief; inhibition, % at 6.8 µM; 370,000 tested, 1.1% active; AID 652010;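 active = inhibition above the mean over all tested compounds plus 3 SD, cut at about 3.6% in these data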;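 note: higher inhibition means more luminescence from relief of DAX-1 repression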
hcDAF12 agonist: activators of H. contortus DAF-12 nuclear receptor | HEK293 hcDAF-12 lit1-tk-luc reporter, luminescence; 0% DMSO, 100% Δ7-dafachronic acid | activation, % at 6.8 µM | 370,000 tested, 1.4% active;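 active = activation above the mean of all tested compounds plus 3 SD, cut at about 5.5% in these data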
AHR act confirm: human AHR activation, confirmation; human cells, AHR-responsive luciferase reporter, luminescence; activation, % at 9 µM; 2,300 tested, 87% active; shares compounds with AHR act; in the data active = activation above about 49%;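 note: HepG2 hepatoma cells carrying a DRE-driven firefly luciferase reporter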
PXR counter: PXR activation, counter-screen for AHR activators | shares compounds with AHR act | cell-based PXR reporter, luciferase luminescence | AID 434939 | 2,300 tested, 88% active | activation, % at 11.6 µM; in the data active = activation above about 11%;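 note: human hepatoma DPX-2 cells expressing full-length human PXR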
Target sequence (O75469 whole entry, looked up): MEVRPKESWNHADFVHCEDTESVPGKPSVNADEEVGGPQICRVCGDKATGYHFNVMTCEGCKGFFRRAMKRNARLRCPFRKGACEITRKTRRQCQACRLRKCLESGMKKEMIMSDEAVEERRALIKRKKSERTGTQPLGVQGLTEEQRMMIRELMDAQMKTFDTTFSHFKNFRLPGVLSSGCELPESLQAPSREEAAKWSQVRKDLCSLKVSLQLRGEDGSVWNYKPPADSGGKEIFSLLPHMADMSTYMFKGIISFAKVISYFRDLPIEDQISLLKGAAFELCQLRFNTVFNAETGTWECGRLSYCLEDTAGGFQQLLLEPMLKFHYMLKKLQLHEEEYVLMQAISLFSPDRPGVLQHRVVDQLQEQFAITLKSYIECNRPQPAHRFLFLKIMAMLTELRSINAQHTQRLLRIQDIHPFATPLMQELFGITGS
Of the large screens only hits and unclear results are named; the others gave an inactive call (follow-up assays come after a bar, where shown). The list is not random: actives were taken first. Their share in the collection is about 5.7%.

O=C1NC(=Nc2ccccc2)/C(=C/c2ccco2)S1	AHR act 84.0 | AHR act confirm inactive | PXR counter 20.4
COc1cc(/C=N/Nc2nc3ccccc3s2)cc([N+](=O)[O-])c1O	none
CN1C(=O)/C(=C/c2ccccc2OCc2ccccc2)NC1=S	AHR act 90.5 | AHR act confirm 64.0 | PXR counter 29.6
NNC(=O)c1cc(-c2ccc(O)cc2)nc2ccc(Br)cc12	AHR act 81.1 | AHR act confirm inactive | PXR counter inactive
Cc1ccc(CC(=O)Nc2cc([N+](=O)[O-])ccc2F)cc1	none
O=C(COc1ccc2c(c1)CCC2)NCc1ccccc1	none
O=C(COC(=O)/C=C/c1ccccc1Cl)NC1CCCCCC1	none
Cc1cc(C)c2[nH]c(O)c(N=NC(=S)NCC3CCCO3)c2c1 (stereo not drawn)	AHR act 124.3 | AHR act confirm 100.2 | PXR counter 113.8
Cc1nc2ccccn2c1C(=O)Nc1ccc(Cl)cc1	AHR act 91 | AHR act confirm 152 | PXR counter 16
CC(CC(=O)N1CCN(c2ccc(C(F)(F)F)cn2)CC1)n1ccnc1 (stereo not drawn)	none
CCN(CC(=O)Nc1c(F)cccc1F)C(=O)C1(c2ccccc2)CC1	none
Nc1nc(NCCCN2CCOCC2)nc(Nc2ccc(F)cc2)c1[N+](=O)[O-]	AHR act 83 | AHR act confirm inactive | PXR counter 29
O=C(N/N=C/c1ccsc1)c1c[nH]c2ccccc12	AHR act 128 | AHR act confirm 115 | PXR counter 22
O=C(N/N=C/C1CC2CCC1C2)c1c[nH]c2ccccc12 (stereo not drawn)	AHR act 87, hcDAF12 agonist 5.7 | AHR act confirm inactive | PXR counter inactive
COc1ccc(C(CNC(=O)c2ccccc2SC)N(C)C)cc1 (stereo not drawn)	none
COc1ccc(CC(=O)Nc2ccc(-c3cn4ccccc4n3)cc2)cc1	none
COc1ccc(/C=C/C(=O)NC(=S)Nc2ccccc2)cc1OC	none
O=C(COC(=O)C12CC3CC(CC(Cl)(C3)C1)C2)Nc1ccccc1	none
C=CCc1cccc(/C=N/NC(=O)CNc2ccccc2)c1O	AHR act 90 | AHR act confirm 69 | PXR counter 47
Cc1cccc(C(=O)OCC(=O)N2CC(=O)Nc3ccccc32)c1C	none
CCOc1ccc(S(=O)(=O)Nc2cccc(C(=O)NCCCn3ccnc3)c2)cc1	none
Cc1ccc(S(=O)(=O)N2CCN(C3CC(=O)N(CCc4ccccc4)C3=O)CC2)cc1C (stereo not drawn)	none
COc1ccc(C(=O)O/N=C2\C(=O)N(C)c3ccccc32)cc1	none
O=C1c2ccccc2-n2c1nc1ccccc1c2=O	AHR act 107.8 | AHR act confirm 155.0 | PXR counter 30.5
COc1cc2c(cc1NC(=O)c1cccc(S(=O)(=O)N(C)C)c1)oc1ccccc12	AHR act 79.4 | AHR act confirm 65.3 | PXR counter 41.7
O=C(NCC1CCCO1)c1onc(CSc2ccc(F)c(F)c2)c1C(=O)O (stereo not drawn)	none
O=C(N/N=C/c1cccc([N+](=O)[O-])c1)c1c[nH]c2ccccc12	AHR act 97.4 | AHR act confirm 139.7 | PXR counter 19.1
COc1ccc(NC(=O)NC(=O)c2ccccc2)cc1	none
COc1ccc(OC)c(NC(=O)COC(=O)/C=C/c2ccco2)c1	none
Cn1ncc(C(=O)Nc2ccc(OC(F)(F)F)cc2)c1-n1cccc1	AHR act 80 | AHR act confirm 100 | PXR counter 30
CCOC(=O)c1ccc(NC(=S)Nc2ccc(C)cc2)cc1	none
COc1ccc(C)cc1S(=O)(=O)NCCN1CCOCC1	none
CCN1CCN(C(=O)c2cc3c(=O)n4ccccc4nc3s2)CC1	none
CC1CCc2sc3ncnc(N4CCN(CCO)CC4)c3c2C1 (stereo not drawn)	none
O=C(c1ccccc1-c1nc(-c2ccccc2)no1)N1CCOCC1	none
O=C1c2ccccc2C(=O)N1c1ccc(Cl)cc1	AHR act 88 (no result: DAX1 inh-1, hgDAF12 agonist, ssDAF12 agonist, DAX1 inh-2, hcDAF12 agonist) | AHR act confirm 62 | PXR counter 13
Cc1ccc(NC(=O)C2OCCc3ccccc32)cc1 (stereo not drawn)	AHR act 117.9 | AHR act confirm 103.5 | PXR counter 63.6
O=[N+]([O-])c1cnc(Nc2ccc(Cl)cn2)c([N+](=O)[O-])c1	AHR act 138.7 | AHR act confirm 80.0
COc1cc(-c2nc(-c3ccc(Br)o3)no2)cc(OC)c1OC	AHR act 91.4 | AHR act confirm 84.3 | PXR counter 13.9
CC(=O)Nc1c(C(=O)c2ccc(F)cc2)oc2ccccc12	AHR act 154.7 | AHR act confirm 125.7 | PXR counter 39.3
CC(=O)Nc1cccc(-c2nc3ccccc3s2)c1	AHR act 124, hgDAF12 agonist 11 | AHR act confirm 99 | PXR counter 20
O=C(CN1CCCC1)Nc1nnc(-c2cccs2)s1	AHR act 126 | AHR act confirm 125 | PXR counter 16
Cn1cc(C(=O)N/N=C/c2cccc([N+](=O)[O-])c2)c2ccccc21	AHR act 98.7 (no result: DAX1 inh-1) | AHR act confirm inactive | PXR counter 19.3
CC(C)c1ccc(/C=C/C(=O)N2CCCCCC2)cc1	none
C[C@H](CO)N1C[C@H](C)[C@@H](CN(C)S(C)(=O)=O)Oc2ccc(NS(=O)(=O)c3ccccc3)cc2C1=O	none
Cc1cccc(-c2nsc(SCC(=O)Nc3ccc4c(c3)OCO4)n2)c1	AHR act 105 | AHR act confirm inactive | PXR counter 16
Cc1cc(C)nc(NN=C(c2ccccc2)c2ccccc2)n1	none
